Screens as filed in PubChem.
This is a sample that favours compounds with a hit; in the whole collection about 19% have one here.
TDP1 cell CPT: DT40-hTDP1 cell growth loss with CPT; chicken DT40 Tdp1-/-;hTDP1 cells + 20 nM CPT, ATP luminescence, 48 h; 420,000 tested, 12% active; Potency, µM (doses to about 46.2 µM), for inactives: at the highest dose activity change, negative = growth inhibition, usual class: inhibitors; AID 686979; note: potency is the fitted concentration of half-maximal effect; nearly all actives have a fitted effect of over 55% in size
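Chicken DT40 Tdp1-/- cells stably complemented with human TDP1 were seeded at 400 cells/well in medium containing 20 nM camptothecin, exposed to pin-transferred compounds, and grown at 37 °C for at least 48 hr. Viability was read as ATP luminescence.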
HT1080NT lethal: kills 2HG-producing HT-1080-NT fibrosarcoma cells. AID 686970. HT-1080-NT fibrosarcoma viability, CellTiter-Glo ATP luminescence, 48 h. 360,000 tested, 1.6% active. Potency, µM (titrated, usually from 46.1 µM), without a hit: top-dose activity, negative = less viability, usual class: cytotoxic;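 note: NT is the 2HG producing partner of a matched IDH1 knockdown line; potency is the fitted concentration of half-maximal effect; 0% = DMSO-treated cells and -100% = media-only wells without cells; nearly all actives have a fitted effect of over 55% in size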
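HT-1080-NT fibrosarcoma cells (2HG-overproducing), 750 cells/well in RPMI with 5% FBS, dosed after 2 h and incubated 48 h at 37C. CellTiter-Glo luminescence normalized to DMSO and no-cell wells; concentration-response curves fitted and classed.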
HT1080 IDH1KD tx: toxicity to HT-1080 IDH1 knockdown cells (counter line) | HT-1080 IDH1 knockdown viability, ATP luminescence, 48 h | Potency, µM (series often up to 46.1 µM), without a hit: at the top dose activity, negative = toxicity, actives largely listed as cytotoxic | 360,000 tested, 2% active;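 note: potency is the fitted concentration of half-maximal effect; 0% = DMSO wells and -100% = cell-free medium wells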
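Using the IDH1-knockdown HT-1080 line run in the same batch and compound series as the NT line, viability after 48 h at 37 °C was determined by CellTiter-Glo luminescence and expressed as % activity.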
TDP1 cell noCPT: qHTS for Inhibitors of human tyrosyl-DNA phosphodiesterase 1 (TDP1): qHTS in cells in absence of CPT; DT40 Tdp1-/- hTDP1 cells, no CPT, ATP luminescence, 48 h; 420,000 tested, 15% active; Potency, µM (doses to about 46.2 µM), for inactives: at the top dose activity change, negative = growth inhibition, usual class: inhibitors; AID 686978, 2013; note: potency is the fitted concentration of half-maximal effect; nearly all actives have a fitted effect of over 55% in size
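Stably hTDP1-transfected Tdp1-null chicken DT40 cells were treated with library compounds minus camptothecin and grown for at least 48 hr at 37 °C, after which cellular ATP was quantified by luminescence.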
IL1B secr inh: inflammasome signaling inhibition, IL-1 beta readout; activity change, % at 57.5 µM; 360,000 tested, 4.7% active; THP-1 LPS/ATP IL-1B secretion, AlphaLISA, 16 h; active compounds read low; in the data active = activity change below about -50%; inconclusive = mostly about -30% to -49%
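Secreted IL-1B measured by AlphaLISA bead assay after 16 h compound exposure of THP-1 cells; compounds (final up to 57.5 uM) added 1 h before LPS (250 ng/mL) and ATP (1.25 mM) stimulation; lower signal means less secretion.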
Active calls of the source: *. Unless noted, calls come from the whole dose curve; as a rule, active = well fitted curve in the direction sought with a large enough effect; inconclusive = small, poorly fitted or top-dose-only effect, or another doubt; inactive = no such curve, though single readings can be large; an effect the other way counts as inactive or inconclusive. Unless noted, % is set by controls: 0 for no effect and ±100 for the full control effect.

Results for c1ccc2c(c1)-c1cccc3cncc-2c13 ?
TDP1 cell CPT: -37%; HT1080NT lethal: 16%; HT1080 IDH1KD tx: inconclusive; TDP1 cell noCPT: inconclusive; IL1B secr inh: -84*

Results for O=C(Nc1cccc2ccccc12)N1CC=C(c2ccccc2)CC1 ?
TDP1 cell CPT: inconclusive; HT1080NT lethal: -1%; HT1080 IDH1KD tx: inconclusive; TDP1 cell noCPT: inconclusive; IL1B secr inh: 17

Results for Cc1onc(-c2ccccc2Cl)c1C(=O)Nc1ccccc1O ?
TDP1 cell CPT: inconclusive; HT1080NT lethal: -1%; HT1080 IDH1KD tx: -1%; TDP1 cell noCPT: 18µM*; IL1B secr inh: 32

Results for CC(C)COC(=O)N1CCN(S(=O)(=O)c2ccc3c(c2)CCC3)CC1 ?
TDP1 cell CPT: inconclusive; HT1080NT lethal: 10%; HT1080 IDH1KD tx: 10%; TDP1 cell noCPT: inconclusive; IL1B secr inh: -5

Results for O=C1/C(=C/c2ccccc2)NC(=S)N1C(c1ccccc1)c1ccccc1 ?
TDP1 cell CPT: 4.6µM*; HT1080NT lethal: inconclusive; HT1080 IDH1KD tx: 9.2µM*; TDP1 cell noCPT: 5.8µM*; IL1B secr inh: 19

What do the screens show for `N#C/C(=C\c1ccccc1C(=O)O)c1nc2ccccc2[nH]1`?
TDP1 cell CPT: -4%; HT1080NT lethal: 2%; HT1080 IDH1KD tx: -7%; TDP1 cell noCPT: 2%; IL1B secr inh: 13

Results for CC(=O)c1sc(NC(=O)C2CCN(c3ncnc4sc(C)c(C)c34)CC2)nc1-c1ccccc1 ?
TDP1 cell CPT: inconclusive; HT1080NT lethal: -11%; HT1080 IDH1KD tx: -1%; TDP1 cell noCPT: inconclusive; IL1B secr inh: 13

What do the screens show for `O=C(CN(C1CCCCC1)S(=O)(=O)c1ccc(Cl)cc1)NCc1cccnc1`?
TDP1 cell CPT: inconclusive; HT1080NT lethal: -2%; HT1080 IDH1KD tx: 3%; TDP1 cell noCPT: 16µM*; IL1B secr inh: 0

How did Cn1nc(C(C)(C)C)cc1C(=O)N1CCCC(c2cc(C(=O)NCc3ccccc3)no2)C1 (configuration not stated) do in these assays?
TDP1 cell CPT: 21µM*; HT1080NT lethal: 12%; HT1080 IDH1KD tx: 4%; TDP1 cell noCPT: 15µM*; IL1B secr inh: -8

Results for COc1ccccc1-c1nnc2sc(-c3cc4ccccc4o3)nn12 ?
TDP1 cell CPT: 1.2µM*; HT1080NT lethal: inconclusive; HT1080 IDH1KD tx: 1.5µM*; TDP1 cell noCPT: 1µM*; IL1B secr inh: 101

What do the screens show for `CCCC(C)NC(=O)COc1ccc(Sc2ccc(OCC(=O)NC(C)CCC)cc2)cc1` (configuration not stated)?
TDP1 cell CPT: 8.2µM*; HT1080NT lethal: -22%; HT1080 IDH1KD tx: -8%; TDP1 cell noCPT: 12µM*; IL1B secr inh: -1

How did COc1ccc(SC2=C[C@@]3(O)CC[C@@H](O)[C@@](Sc4ccc(OC)cc4)(C2=O)[C@H]3O)cc1 do in these assays?
TDP1 cell CPT: 23µM*; HT1080NT lethal: -13%; HT1080 IDH1KD tx: -18%; TDP1 cell noCPT: 16µM*; IL1B secr inh: 45

What do the screens show for `Cc1ccc(S(=O)(=O)c2c(Nc3cc(C)ccc3C)sc(C(=O)c3ccc4c(c3)OCO4)c2N)cc1`?
TDP1 cell CPT: 6.5µM*; TDP1 cell noCPT: 7.3µM*

What do the screens show for `COc1cc2c(C#CCCO)c(-c3ccsc3)oc(=O)c2cc1OC`?
TDP1 cell CPT: inconclusive; HT1080NT lethal: -12%; HT1080 IDH1KD tx: -8%; TDP1 cell noCPT: 8.2µM*; IL1B secr inh: -73*

What do the screens show for `CCCSc1cc(NCCOC(=O)CCC)c([N+](=O)[O-])c2nonc12`?
TDP1 cell CPT: 2.6µM*; HT1080NT lethal: -2%; HT1080 IDH1KD tx: inconclusive; TDP1 cell noCPT: 4.6µM*; IL1B secr inh: -19

Results for COc1ccc(NCc2cccnc2)cc1 ?
TDP1 cell CPT: -6%; HT1080NT lethal: 2%; HT1080 IDH1KD tx: 4%; TDP1 cell noCPT: 22%; IL1B secr inh: -13
